The whole screen tested about 400,000 compounds, of which about 13,000 (3.2%) were called active. Inconclusive results (about 18%) are left out. The full list was thinned out, with actives kept by preference. Values without a mark were called inactive. The call rests on the fitted dose curve; in most records, active means well fitted cell-killing curve with a large enough effect; inconclusive means small, poorly fitted or top-dose-only effect, or effect the other way; inactive means flat fitted curve, though single readings scatter.
assay: qHTS assay for MDR1-selective chemotherapeutics: Primary screen using the drug-selected MDR subline cells KB-V1; settings: KB-V1 MDR cells viability, CellTiter-Glo, 72 h; series mostly up to 46.1 µM; activity change, negative = cytotoxicity: at the top concentration; further: nearly all actives have a fitted effect of over 60% in size
Text: A prime difficulty in effectively treating cancer is the development of cellular resistance to multiple structurally unrelated anticancer drugs, a phenomenon known as multidrug resistance (MDR). […] Numerous strategies to overcome P-gp-mediated MDR have been explored, including the design of drugs that evade recognition and efflux, and development of inhibitors to block efflux and restore drug accumulation. […] An alternative approach is to exploit resistance by identifying drugs that target MDR cells over the non-resistant parental cells from which they were selected. […] The development of MDR1-selective agents represents a new strategy for resolving multidrug resistance, as it remains a long-standing clinical challenge for cancer chemotherapy.
Our goal is to identify compounds that selectively kill P-gp-expressing MDR cells. We will identify MDR1-selective compounds by comparing toxicity of compounds in the screening library against parental, drug-naive (KB-3-1) adenocarcinoma cells as well as their drug-selected MDR sub-line (KB-V1). The differential toxicity of compounds against these two cell lines will be used to identify MDR1-selective compounds, whose cytotoxicity is potentiated, rather than diminished, by P-gp expression. This assay will be utilized to conduct a quantitative high-throughput screen (qHTS) in collaboration with the NIH Chemical Genomics Center to identify selective agents, and probe hits arising from the screen will be validated using secondary assays and characterized through a well-established follow-up research program. This screen was run against the entire NCGC library collection of about 400,000 compounds.
NIH Molecular Libraries Probe Production Network [MLPCN]
NIH Chemical Genomics Center [NCGC]
PI: Michael Gottesman, National Cancer Institute, NIH
Briefly, 5 microL of media containing either KB-V1 cells (columns 1-2, 4-48) are dispensed into Greiner white, treated solid-bottom 1536-well assay plates (media-only control is added to column 3). Compounds are then transferred via Kalypsys pin tool equipped with 1536-pin array (10 nL slotted pins, V&P Scientific, San Diego, CA). Following addition of compound, the plates are incubated at 37 degrees C for 72 hours. CellTiter-Glo (2.5 µL/well) is then added, and the plates are read in a ViewLux reader (Perkin-Elmer, clear luminescence filter, 1 second exposure, 1x binning) following a 10 minute incubation. All cells are dispensed in DMEM phenol-red free media containing 10% FBS.
Library plates were screened starting from the lowest and proceeding to the highest concentration. Vehicle-only plates, with DMSO being pin-transferred to columns 5-48, will be inserted uniformly at the beginning and the end of each library in order to monitor and record any shifts in the background, which can be affected by reagent dispensers or loss in enzyme activity over time. Screening data will be corrected, normalized, and concentration-effect relationships will be derived by using publicly-available NCGC, NCATS curve fitting algorithms (http://ncgc.nih.gov/pub/openhts).
On the % scale 0 is the no-effect control and ±100 the full control effect; potency means the concentration at half of the fitted maximal effect.

Structure (SMILES)	activity change, negative = cytotoxicity [%]	Potency
Cc1ccn2c(-c3csc(Nc4ccc(C(=O)O)cc4)n3)c(C)nc2c1	-1.24	–
CN(CCO)C(=O)c1nc[nH]c1C(=O)N(C)Cc1ccccc1	-5.16	–
CC(C)Oc1ccc(CN2CCC2(C)C(=O)NCc2ccc(C(F)(F)F)cc2)cc1 (stereo not drawn)	-8.92	–
O=C(CN1CCN(c2ccccn2)CC1)N1CCc2ccccc21	19.5	–
CSCCC(NC(N)=O)C(=O)N(C)CC(=O)Nc1ccc(C)cc1 (stereo not drawn)	1.58	–
COc1ccccc1NC(=O)C1=C(C)Nc2ncnn2C1c1sccc1C (stereo not drawn)	0	–
O=C1c2ccccc2C(=O)c2c1cccc2N1CCN(Cc2ccccc2)CC1	–	18.4 µM (active)
Cc1ccccc1Nc1nc(N)nc(CSc2ccccc2)n1	-12.7	–
O=c1[nH]c(=O)n(Cc2ccco2)c2c1C(C(F)(F)F)(C(F)(F)F)N=C(c1ccco1)N2	-26.4	–
O=C(NCc1ccccn1)[C@@H]1CCCN1C(=O)[C@@H]1CCCN1C(=O)c1ccccc1	-11.2	–
COc1ccc(C(=O)OCC(=O)Nc2cc(C)on2)cc1F	19.5	–
O=C(CN1CCCCC1)Nc1ccccc1C(=O)NC1CC1	-13.3	–
COc1cccc(CNc2nc(NCc3cccs3)nc3ccsc23)c1	-10.1	–
O=C(COC(=O)c1ccc(S(=O)(=O)N2CCCCCC2)cc1)Nc1ccccc1C(F)(F)F	22.5	–
Cc1cc(OCCCN2CCN(Cc3ccccc3)CC2)ccc1[N+](=O)[O-]	-9.82	–
Cc1ccc(C(=O)c2coc3ccc(O)c(CN(C)C)c23)cc1	6.06	–
Cc1cc(O)cc(O)c1C(=O)Cc1cnn(-c2ccccc2)c1	–	16.4 µM (active)
COCCNC(=O)c1ccc(Cn2c(SCC(=O)NCC3CCCO3)nc3ccc(Br)cc3c2=O)cc1 (stereo not drawn)	19.5	–
O=C1c2ccccc2NC(c2ccc(-c3cccc(Cl)c3)o2)N1O (stereo not drawn)	–	4.61 µM (active)
COc1cccc(CNC(=O)CSc2c3c(nc4cc(Cl)ccc24)CCCC3)c1	-15.6	–
Cc1ccc(NC(=O)CSc2nc(CSc3ccc(C)cc3)cc(=O)[nH]2)cc1	-17.7	–
CCN(c1ccccc1)S(=O)(=O)c1ccc(N)cc1	1.93	–
CCn1ncc(C2=NOC(C(=O)N3CCN(c4ccccc4)CC3)C2)c1C (stereo not drawn)	-4.05	–
COc1ccc(Nc2ncnc3ccc(Br)cc23)c(OC)c1	0.531	–

Structure (SMILES)	activity change, negative = cytotoxicity [%]	Potency
CCc1ccc(N(CC(=O)Nc2sc3c(c2C(=O)OC)CCCC3)S(C)(=O)=O)cc1	–	9.2 µM (active)
Cc1nnc(C)n1-c1ccc(C(=O)Nc2cccc(Br)c2)cc1	7.83	–
C=CCN(CC=C)S(=O)(=O)c1ccc(C(=O)Nc2nc3c(s2)CCc2ccccc2-3)cc1	-28.4	–
COC(=O)c1ccccc1SC1CC(=O)N(c2cccc(C)c2)C1=O (stereo not drawn)	-2.53	–
CN(C)CCN1CCN(c2cc(-c3cccc(Cl)c3)nc3ccnn23)CC1	7.25	–
CC(C)CCn1c(CN(C)Cc2ccccc2)nc2c1c(=O)n(C)c(=O)n2C	–	9.2 µM (active)
N#Cc1ccccc1NC(=O)c1cccc(COc2ccc(Cl)cc2Cl)c1	0.166	–
Cc1ccc(C(C(=O)NC2CCCCC2)N(C(=O)c2csnn2)C2CC2)o1 (stereo not drawn)	-1.13	–
Cc1ccc2[nH]c(=O)c(CN(CCCN(C)C)C(=O)Nc3cccc(Cl)c3)cc2c1	–	18.4 µM (active)
COc1ccc(-n2nnc(-c3nsc(NC(=O)c4ccc(C)c(C)c4)n3)c2C)cc1Cl	0.0477	–
Cc1nn(-c2ccccc2)c(C)c1/C=N/NC(=O)CSc1nc2ccccc2c(=O)n1-c1ccccc1	-1.83	–
Cc1cc(C)c(S(=O)(=O)NN=C2c3ccccc3[C@H]3Cc4csc[n+]4[C@@H]23)c(C)c1	0	–
COc1ccc(Nc2cc(C(=O)NCCCN(C)c3ccccc3)c3ccccc3n2)c(OC)c1	3.15	–
O=C(c1cccs1)N1CCN(Cc2ccc3c(c2)OCO3)CC1	-13.2	–
CCCCNC(=O)c1ccccc1NC(=O)c1ccccc1N(C)S(C)(=O)=O	–	23.1 µM (active)
CC(C)Oc1ccc(CCC(=O)NNC(=S)NCc2ccccc2)cc1	0	–
Cc1ccc(S(=O)(=O)NCc2nc3ccccc3c(=O)n2N)cc1	4.72	–
COc1ccc(CCNC(=O)C2CCCN(Cc3nc(-c4cccc(Cl)c4)oc3C)C2)cc1OC (stereo not drawn)	–	5.8 µM (active)
CC1=C(C(=O)N2CCOCC2)CC(CC(=O)NCc2cccc3ccccc23)C(=O)N1CCC1=CCCCC1 (stereo not drawn)	-13.8	–
COc1cccc(CNC(=O)CCC(=O)N2CC3CCCN3c3ccccc32)c1 (stereo not drawn)	21.6	–
C=CCSc1nc(Cc2ccc(Cl)cc2)nc2ccccc12	–	16.4 µM (active)
CC1CC(NC(=S)N(C)C)CC(C)(C)C1 (stereo not drawn)	-7.02	–
O=C1CC[C@@H](C(=O)N2CSC[C@@H]2C(=O)Nc2ccc(C(F)(F)F)cc2)N1	-0.952	–
Cc1ccc(F)cc1NC(=O)CCSc1nc(-c2ccco2)cc(C(F)(F)F)n1	-19.2	–
